Test results as given in the supplement of paper PMC4466140.

What was measured:
Assay in all cases: SPOT peptide array binding signal intensity (averaged, normalized) (arbitrary units (background-subtracted, floor 0; scale differs between SH3 domains)); higher = stronger binding of the SH3 domain to the peptide
[1] = molecular target: CaNbp2
How it was run: (§1)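 Detection of bound protein relied on anti-GST antibody, an HRP anti-mouse secondary and luminol, with imaging and quantification in Genespotter. The bound protein was GST-fused SH3 domains from four yeast species, incubated at 10 μg/ml overnight at 4°C in TBS-based blocking buffer on cellulose membranes carrying synthetic 15-mer peptides with cysteines replaced by serines. Binding signal is normalized, background-subtracted spot intensity averaged over replicates, in arbitrary units that differ between domains.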

[2] = molecular target: CaRvs167
How it was run: as §1

[3] = molecular target: CaRvs167-3
How it was run: as §1

[4] = molecular target: CaSho1
How it was run: as §1

[5] = molecular target: CaSla1-D1-D2
How it was run: as §1

[6] = molecular target: CaSla1-D3
How it was run: as §1

[7] = molecular target: ScAbp1
How it was run: as §1

[8] = molecular target: ScBbc1
How it was run: as §1

[9] = molecular target: ScBem1-D1
How it was run: as §1

[10] = molecular target: ScBzz1-D1
How it was run: as §1

[11] = molecular target: ScBzz1-D2
How it was run: as §1

[12] = molecular target: ScCyk3
How it was run: as §1

[13] = molecular target: ScFus1
How it was run: as §1

[14] = molecular target: ScHof1
How it was run: as §1

[15] = molecular target: ScHse1
How it was run: as §1

[16] = molecular target: ScLsb1
How it was run: as §1

[17] = molecular target: ScLsb2
How it was run: as §1

[18] = molecular target: ScLsb3
How it was run: as §1

[19] = molecular target: ScLsb4
How it was run: as §1

[20] = molecular target: ScMyo3
How it was run: as §1

[21] = molecular target: ScMyo5
How it was run: as §1

[22] = molecular target: ScNbp2
How it was run: as §1

[23] = molecular target: ScPex13
How it was run: as §1

[24] = molecular target: ScRvs167
How it was run: as §1

[25] = molecular target: ScSho1
How it was run: as §1

[26] = molecular target: ScSla1-D1-D2
How it was run: as §1

[27] = molecular target: ScSla1-D3
How it was run: as §1

[28] = molecular target: SpAbp1-D1
How it was run: as §1

[29] = molecular target: SpBbc1
How it was run: as §1

[30] = molecular target: SpBzz1-D1
How it was run: as §1

[31] = molecular target: SpBzz1-D2
How it was run: as §1

[32] = molecular target: SpCyk3
How it was run: as §1

[33] = molecular target: SpHof1
How it was run: as §1

[34] = molecular target: SpHof1-2
How it was run: as §1

[35] = molecular target: SpHof1-3
How it was run: as §1

[36] = molecular target: SpHse1
How it was run: as §1

[37] = molecular target: SpLsb1
How it was run: as §1

[38] = molecular target: SpLsb4
How it was run: as §1

[39] = molecular target: SpMyo1
How it was run: as §1

[40] = molecular target: SpNbp2
How it was run: as §1

[41] = molecular target: SpPex13
How it was run: as §1

[42] = molecular target: SpRvs167
How it was run: as §1

[43] = molecular target: SpSla1-D1-D2
How it was run: as §1

[44] = molecular target: SpSla1-D3
How it was run: as §1

[45] = molecular target: AgAbp1
How it was run: as §1

[46] = molecular target: AgBbc1
How it was run: as §1

[47] = molecular target: AgBem1-D1
How it was run: as §1

[48] = molecular target: AgBzz1-D1
How it was run: as §1

[49] = molecular target: AgBzz1-D2
How it was run: as §1

[50] = molecular target: AgCyk3
How it was run: as §1

[51] = molecular target: AgFus1
How it was run: as §1

[52] = molecular target: AgHof1
How it was run: as §1

[53] = molecular target: AgHse1
How it was run: as §1

[54] = molecular target: AgLsb1
How it was run: as §1

[55] = molecular target: AgLsb4
How it was run: as §1

[56] = molecular target: AgMyo5
How it was run: as §1

[57] = molecular target: AgNbp2
How it was run: as §1

[58] = molecular target: AgRvs167
How it was run: as §1

[59] = molecular target: AgSho1
How it was run: as §1

[60] = molecular target: AgSla1-D1-D2
How it was run: as §1

[61] = molecular target: AgSla1-D3
How it was run: as §1

[62] = molecular target: CaAbp1-D1
How it was run: as §1

[63] = molecular target: CaAbp1-D2
How it was run: as §1

[64] = molecular target: CaBbc1
How it was run: as §1

[65] = molecular target: CaBem1-D1
How it was run: as §1

[66] = molecular target: CaBzz1-D1
How it was run: as §1

[67] = molecular target: CaBzz1-D2
How it was run: as §1

[68] = molecular target: CaCyk3
How it was run: as §1

[69] = molecular target: CaFus1
How it was run: as §1

[70] = molecular target: CaHof1
How it was run: as §1

[71] = molecular target: CaHse1
How it was run: as §1

[72] = molecular target: CaLsb1
How it was run: as §1

[73] = molecular target: CaLsb4
How it was run: as §1

[74] = molecular target: CaMyo5
How it was run: as §1

## AIPPPVPNRPGGTTN
[1]
  SPOT peptide array binding signal intensity: 1
[2]
  SPOT peptide array binding signal intensity: 1180
[3]
  SPOT peptide array binding signal intensity: 1.25
[4]
  SPOT peptide array binding signal intensity: 7
[5]
  SPOT peptide array binding signal intensity: ≤ 0
[6]
  SPOT peptide array binding signal intensity: ≤ 0
[7]
  SPOT peptide array binding signal intensity: ≤ 0
[8]
  SPOT peptide array binding signal intensity: 515
[9]
  SPOT peptide array binding signal intensity: ≤ 0
[10]
  SPOT peptide array binding signal intensity: 5
[11]
  SPOT peptide array binding signal intensity: 1.5
[12]
  SPOT peptide array binding signal intensity: ≤ 0
[13]
  SPOT peptide array binding signal intensity: ≤ 0
[14]
  SPOT peptide array binding signal intensity: 3
[15]
  SPOT peptide array binding signal intensity: 8
[16]
  SPOT peptide array binding signal intensity: 1120
[17]
  SPOT peptide array binding signal intensity: 302
[18]
  SPOT peptide array binding signal intensity: 1950
[19]
  SPOT peptide array binding signal intensity: 857
[20]
  SPOT peptide array binding signal intensity: 26
[21]
  SPOT peptide array binding signal intensity: 1.75
[22]
  SPOT peptide array binding signal intensity: 15
[23]
  SPOT peptide array binding signal intensity: 858
[24]
  SPOT peptide array binding signal intensity: 1860
[25]
  SPOT peptide array binding signal intensity: ≤ 0
[26]
  SPOT peptide array binding signal intensity: 13.5
[27]
  SPOT peptide array binding signal intensity: ≤ 0
[28]
  SPOT peptide array binding signal intensity: ≤ 0
[29]
  SPOT peptide array binding signal intensity: 358
[30]
  SPOT peptide array binding signal intensity: 146
[31]
  SPOT peptide array binding signal intensity: 0.5
[32]
  SPOT peptide array binding signal intensity: 1
[33]
  SPOT peptide array binding signal intensity: ≤ 0
[34]
  SPOT peptide array binding signal intensity: ≤ 0
[35]
  SPOT peptide array binding signal intensity: 16
[36]
  SPOT peptide array binding signal intensity: 8.5
[37]
  SPOT peptide array binding signal intensity: 959
[38]
  SPOT peptide array binding signal intensity: 2930
[39]
  SPOT peptide array binding signal intensity: 9.5
[40]
  SPOT peptide array binding signal intensity: 6.5
[41]
  SPOT peptide array binding signal intensity: ≤ 0
[42]
  SPOT peptide array binding signal intensity: 2560
[43]
  SPOT peptide array binding signal intensity: ≤ 0
[44]
  SPOT peptide array binding signal intensity: ≤ 0

## SRQAIPPPVPNRPGG
[45]
  SPOT peptide array binding signal intensity: ≤ 0
[46]
  SPOT peptide array binding signal intensity: 1960
[47]
  SPOT peptide array binding signal intensity: 0.5
[48]
  SPOT peptide array binding signal intensity: 280
[49]
  SPOT peptide array binding signal intensity: 15
[50]
  SPOT peptide array binding signal intensity: ≤ 0
[51]
  SPOT peptide array binding signal intensity: ≤ 0
[52]
  SPOT peptide array binding signal intensity: 39.2
[53]
  SPOT peptide array binding signal intensity: 40
[54]
  SPOT peptide array binding signal intensity: 1770
[55]
  SPOT peptide array binding signal intensity: 1590
[56]
  SPOT peptide array binding signal intensity: 74.5
[57]
  SPOT peptide array binding signal intensity: 106
[58]
  SPOT peptide array binding signal intensity: 362
[59]
  SPOT peptide array binding signal intensity: ≤ 0
[60]
  SPOT peptide array binding signal intensity: ≤ 0
[61]
  SPOT peptide array binding signal intensity: 3.5
[62]
  SPOT peptide array binding signal intensity: 156
[63]
  SPOT peptide array binding signal intensity: 8.5
[64]
  SPOT peptide array binding signal intensity: 3020
[65]
  SPOT peptide array binding signal intensity: 30
[66]
  SPOT peptide array binding signal intensity: 2510
[67]
  SPOT peptide array binding signal intensity: 346
[68]
  SPOT peptide array binding signal intensity: 359
[69]
  SPOT peptide array binding signal intensity: 23
[70]
  SPOT peptide array binding signal intensity: 1
[71]
  SPOT peptide array binding signal intensity: 101
[72]
  SPOT peptide array binding signal intensity: 3.75
[73]
  SPOT peptide array binding signal intensity: 2960
[74]
  SPOT peptide array binding signal intensity: 2
[1]
  SPOT peptide array binding signal intensity: 50.5
[2]
  SPOT peptide array binding signal intensity: 1340
[3]
  SPOT peptide array binding signal intensity: ≤ 0
[4]
  SPOT peptide array binding signal intensity: 8
[5]
  SPOT peptide array binding signal intensity: 201
[6]
  SPOT peptide array binding signal intensity: 0.75
[7]
  SPOT peptide array binding signal intensity: 16
[8]
  SPOT peptide array binding signal intensity: 802
[9]
  SPOT peptide array binding signal intensity: ≤ 0
[10]
  SPOT peptide array binding signal intensity: 23
[11]
  SPOT peptide array binding signal intensity: 6
[12]
  SPOT peptide array binding signal intensity: 1
[13]
  SPOT peptide array binding signal intensity: ≤ 0
[14]
  SPOT peptide array binding signal intensity: 10
[15]
  SPOT peptide array binding signal intensity: ≤ 0
[16]
  SPOT peptide array binding signal intensity: 1620
[17]
  SPOT peptide array binding signal intensity: 1320
[18]
  SPOT peptide array binding signal intensity: 3290
[19]
  SPOT peptide array binding signal intensity: 2540
[20]
  SPOT peptide array binding signal intensity: 371
[21]
  SPOT peptide array binding signal intensity: 220
[22]
  SPOT peptide array binding signal intensity: 304
[23]
  SPOT peptide array binding signal intensity: 1830
[24]
  SPOT peptide array binding signal intensity: 1980
[25]
  SPOT peptide array binding signal intensity: 32
[26]
  SPOT peptide array binding signal intensity: 695
[27]
  SPOT peptide array binding signal intensity: 9.5
[28]
  SPOT peptide array binding signal intensity: 17
[29]
  SPOT peptide array binding signal intensity: 723
[30]
  SPOT peptide array binding signal intensity: 760
